This passage reports outcome and AC50 results from PubChem BioAssay (EPA / NIEHS).

The target in assay [1] is Myc proto-oncogene protein (Homo sapiens) (UniProt P01106). The assay can be described thus: ATG_Myc_CIS: Attagene CIS-FACTORIAL HepG2 Assay for human Myelocytomatosis (Myc) Proto-Oncogene Transcription Factor (AID 2282990). Conditions: HepG2, Attagene cis-reporter transcription factor activity; actives raise or lower the signal. The method in brief: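 Multiplexed cis-reporter transcription in HepG2 cells after 24 h chemical treatment. Reporter mRNA measured by RT-PCR and capillary electrophoresis fluorescence; activity fitted bidirectionally against DMSO control.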
Myc proto-oncogene protein (Homo sapiens), sequence (P01106 whole entry, looked up): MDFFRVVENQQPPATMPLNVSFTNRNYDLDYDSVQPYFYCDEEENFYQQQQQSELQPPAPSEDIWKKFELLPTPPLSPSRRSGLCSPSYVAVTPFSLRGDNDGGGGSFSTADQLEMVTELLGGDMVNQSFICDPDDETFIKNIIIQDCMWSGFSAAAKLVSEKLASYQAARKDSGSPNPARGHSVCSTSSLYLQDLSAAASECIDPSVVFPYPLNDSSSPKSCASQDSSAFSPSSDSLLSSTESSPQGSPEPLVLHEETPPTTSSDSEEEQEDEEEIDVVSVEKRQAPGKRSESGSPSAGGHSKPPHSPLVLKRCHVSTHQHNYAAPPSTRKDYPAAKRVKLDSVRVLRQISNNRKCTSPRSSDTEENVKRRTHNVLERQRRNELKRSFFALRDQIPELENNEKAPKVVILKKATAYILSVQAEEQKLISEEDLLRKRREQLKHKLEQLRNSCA

Assay [2] is described as follows: ATG_NRF2_ARE_CIS: Attagene CIS-FACTORIAL HepG2 Assay for human Nuclear Factor Erythroid 2 Related Factor 2 (NFR2) response to Antioxidant Response Elements (ARE) (AID 2282992). Conditions: HepG2 Attagene ARE/NRF2 reporter, transcription factor activity; actives raise or lower the signal. The gist of the method: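 Fluorescence intensity of reporter-specific cDNA fragments, separated by capillary electrophoresis, reflects mRNA induction in transfected HepG2 cells at 24 h. Activity is fitted bidirectionally, DMSO serving as baseline.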

Assay [3] is described as follows: ATG_Oct_MLP_CIS: Attagene CIS-FACTORIAL HepG2 Assay for human Octamer-Binding Transcription Factor (Oct) (AID 2282993). The note with it: HepG2 Attagene cis-factorial Oct reporter, mRNA; actives raise or lower the signal. The gist of the method: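 Readout is reporter transcript level from RT-PCR with fluorescent primer extension and capillary electrophoresis, fitted in both directions against DMSO. Transfected HepG2 reporter units report endogenous factor activity after 24 h dosing.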

The target of assay [4] is Cellular tumor antigen p53 (Homo sapiens) (UniProt P04637). The assay can be described thus: ATG_p53_CIS: Attagene CIS-FACTORIAL HepG2 Assay for human p53 Transcription Factor (AID 2282994). Conditions: HepG2 p53 cis-element reporter, Attagene mRNA; actives raise or lower the signal. The gist of the method: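 Transiently transfected HepG2 (multiple cis reporter transcription units); exposure 24 h; reporter RNA via RT-PCR, 6-FAM extension, 2 h HpaI digest at 37 C, CE detection; DMSO baseline.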
Cellular tumor antigen p53 (Homo sapiens), sequence (P04637 whole entry, looked up): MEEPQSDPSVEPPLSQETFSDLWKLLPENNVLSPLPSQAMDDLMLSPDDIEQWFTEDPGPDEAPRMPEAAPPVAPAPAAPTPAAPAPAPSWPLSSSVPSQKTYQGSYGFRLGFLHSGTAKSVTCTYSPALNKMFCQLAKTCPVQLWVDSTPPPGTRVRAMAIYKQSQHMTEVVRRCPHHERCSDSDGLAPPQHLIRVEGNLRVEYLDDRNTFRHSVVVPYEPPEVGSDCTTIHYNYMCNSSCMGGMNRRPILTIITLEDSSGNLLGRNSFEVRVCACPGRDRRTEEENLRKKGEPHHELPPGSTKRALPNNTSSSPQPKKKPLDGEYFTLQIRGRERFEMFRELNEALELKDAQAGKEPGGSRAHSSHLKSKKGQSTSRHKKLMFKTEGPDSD

Assay [5] is described as follows: BSK_3C_TissueFactor: BioMAP Diversity Plus: 3C Assay for Tissue Factor Biomarker Activity (AID 2282997). Conditions: BioMAP 3C HUVEC, tissue factor biomarker readout; actives raise or lower the signal. The gist of the method:
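In this endothelial system, HUVEC are treated for 24 h and Tissue Factor is assessed by ELISA, normalised to DMSO.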

A short description of assay [6]: BSK_3C_uPAR: BioMAP Diversity Plus: 3C Assay for Urokinase-type plasminogen activator receptor (uPAR) Biomarker Activity (AID 2282998). The note with it: BioMAP 3C HUVEC, uPAR biomarker ELISA; actives raise or lower the signal. The gist of the method:
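Cell-surface uPAR on HUVEC (3C system) read by ELISA at 24 h post-treatment, with DMSO as baseline and fitting in both directions. Parallel cultures stained with SRB to flag overt cytotoxicity.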
Background: An ELISA detects its analyte on a solid surface through an enzyme-linked reagent.

Assay [7] can be described thus: BSK_4H_Eotaxin3: BioMAP Diversity Plus: 4H Assay for Eotaxin 3 Biomarker Activity (AID 2283000).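 On outcome: CCL26 protein level quantified by ELISA in parallel with SRB cytotoxicity check.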 Conditions: primary human endothelial cells (HUVEC); actives raise or lower the signal. The gist of the method: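 ELISA quantitation of CCL26 (Eotaxin-3) protein from chemically dosed human vascular endothelial cells at 24 h; increases and decreases both scored relative to DMSO-treated baseline.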

The target in assay [8] is human Retinoic Acid Receptor beta (RARb), RARB (gene 5915) (UniProt P10826). Kind of assay: ATG_RARb_TRANS: Attagene TRANS-FACTORIAL HepG2 Assay for human Retinoic Acid Receptor beta (AID 2283004; active means hit-call score of the fitted dose curve at least 0.9, where 1 is the maximum). The method in brief: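 Fluorescent capillary-electrophoresis detection of GAL4-UAS reporter mRNA defines the endpoint, with induction over DMSO-treated wells scored as activity. Transiently transfected human hepatoma HepG2 cells expressing exogenous NR–Gal4 proteins are exposed to test chemicals for 24 h.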
human Retinoic Acid Receptor beta (RARb), RARB (gene 5915), sequence (P10826 whole entry, looked up, the tested form may be a part): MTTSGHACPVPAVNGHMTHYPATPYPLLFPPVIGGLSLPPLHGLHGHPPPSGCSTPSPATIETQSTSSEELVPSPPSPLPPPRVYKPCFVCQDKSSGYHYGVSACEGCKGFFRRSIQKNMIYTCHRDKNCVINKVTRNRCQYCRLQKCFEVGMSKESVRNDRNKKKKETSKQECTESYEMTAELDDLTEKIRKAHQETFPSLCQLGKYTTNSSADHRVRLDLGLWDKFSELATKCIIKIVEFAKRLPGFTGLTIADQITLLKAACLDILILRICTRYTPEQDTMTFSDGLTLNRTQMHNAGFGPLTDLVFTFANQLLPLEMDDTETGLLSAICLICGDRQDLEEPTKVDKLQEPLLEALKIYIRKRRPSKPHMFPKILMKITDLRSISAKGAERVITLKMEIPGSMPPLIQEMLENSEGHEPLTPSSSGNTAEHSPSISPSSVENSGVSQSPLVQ

Assay [9] is described as follows: BSK_3C_Proliferation: Cell Proliferation Assessment in the BioMAP Diversity Plus: 3C Assay (AID 2283006).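 On AC50: potency may reflect either rise or fall in cell number versus DMSO.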 Conditions: primary human endothelial cells (HUVEC). The method in brief:
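Cells (human umbilical vein endothelial, sub-confluent) receive test chemical; after 48 h they are fixed in 10% trichloroacetic acid, stained with 0.1% SRB and read at 560 nm. Activity is referenced to DMSO, fitting increases and decreases.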

In assay [10] the target is Nuclear receptor subfamily 1 group I member 2 (Homo sapiens) (UniProt O75469). The assay can be described thus: ATG_PXR_TRANS: Attagene TRANS-FACTORIAL HepG2 Assay for human Pregnane X Receptor (PXR) (AID 2283008; active means hit-call score of the fitted dose curve at least 0.9, where 1 is the maximum). The gist of the method:
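Transient HepG2 transfectants carrying multiplexed reporter transcription units; PXR activity read through a Gal4 chimera. 24 h exposure. RT-PCR/CE fluorescence; upward curve fit referenced to DMSO.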

For assay [11], the target named is human Retinoic Acid Receptor gamma (RARg), RARG (gene 5916) (UniProt P13631). Kind of assay: ATG_RARg_TRANS: Attagene TRANS-FACTORIAL HepG2 Assay for human Retinoic Acid Receptor gamma (RARg) (AID 2283009; active means hit-call score of the fitted dose curve at least 0.9, where 1 is the maximum). The method in brief:
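TRANS format measured activity of exogenous NR-GAL4 fusion (RARg) in transfected HepG2 liver cells after 24 h dosing. Induced reporter RNA was detected by RT-PCR/capillary electrophoresis fluorescence, analysed in the positive direction against DMSO.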

Assay [12] can be described thus: BSK_3C_VCAM1: BioMAP Diversity Plus: 3C Assay for Vascular cell adhesion molecule 1 (VCAM1) Biomarker Activity (AID 2282999). Conditions: BioMAP 3C HUVEC, VCAM1 ELISA, cytokine-stimulated; actives raise or lower the signal. The gist of the method:
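Vascular primary endothelium (human umbilical vein) was exposed to chemicals and assayed 24 h later. VCAM-1 levels came from ELISA, with DMSO serving as baseline for bidirectional fitting.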

Assay [13] addresses human Peroxisome Proliferator-activated Receptor delta (PPARd), PPARD (gene 5467) (UniProt Q03181). The assay can be described thus: ATG_PPARd_TRANS: Attagene TRANS-FACTORIAL HepG2 Assay for human Peroxisome Proliferator-activated Receptor delta (PPARd) (AID 2283002; active means hit-call score of the fitted dose curve at least 0.9, where 1 is the maximum). The gist of the method:
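Multiplexed trans-activation format: HepG2 liver cells expressing exogenous NR-Gal4 chimeras and GAL4-UAS reporters were exposed for 24 h. Reporter mRNA was detected by RT-PCR with capillary electrophoresis fluorescence; activity fitted as gain of signal relative to DMSO.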

Read-out in assay [14]: Intercellular Adhesion Molecule 1 (ICAM1), ICAM1 (gene 3383)
The assay can be described thus: BSK_3C_ICAM1: BioMAP Diversity Plus: 3C Assay for Intercellular Adhesion Molecule 1 (ICAM1) Biomarker Activity (AID 2283003). Conditions: primary human endothelial cells (HUVEC); actives raise or lower the signal. The method in brief:
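Chemicals are dosed onto primary human umbilical vein endothelium (3C system). After 24 h, ICAM-1 is measured by ELISA, and responses are fitted bidirectionally relative to DMSO.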

The target in assay [15] is Retinoic acid receptor alpha (Homo sapiens) (UniProt P10276). Kind of assay: ATG_RARa_TRANS: Attagene TRANS-FACTORIAL HepG2 Assay for human Retinoic Acid Receptor alpha (RARa) (AID 2283005; active means hit-call score of the fitted dose curve at least 0.9, where 1 is the maximum). The gist of the method:
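HepG2 cells transiently transfected with multiple reporter units expressing chimeric RARα-GAL4 fusion, with GAL4-UAS-driven reporters. After 24 h compound exposure, reporter mRNA induction quantified by RT-PCR and capillary electrophoresis with fluorescent labeling; gain-of-signal fitted relative to DMSO control.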

The target of assay [16] is Peroxisome proliferator-activated receptor gamma (Homo sapiens) (UniProt P37231). The assay can be described thus: ATG_PPARg_TRANS: Attagene TRANS-FACTORIAL HepG2 Assay for human Peroxisome Proliferator-activated Receptor-gamma (PPARg) (AID 2283007; active means hit-call score of the fitted dose curve at least 0.9, where 1 is the maximum). The gist of the method: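 Human hepatoma HepG2, transient MRTU transfection, 24 h treatment. mRNA reporter signal by RT-PCR plus capillary electrophoresis, fluorescence detection; fitted for increase over DMSO negative control.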
Peroxisome proliferator-activated receptor gamma (Homo sapiens), sequence (P37231 whole entry, looked up): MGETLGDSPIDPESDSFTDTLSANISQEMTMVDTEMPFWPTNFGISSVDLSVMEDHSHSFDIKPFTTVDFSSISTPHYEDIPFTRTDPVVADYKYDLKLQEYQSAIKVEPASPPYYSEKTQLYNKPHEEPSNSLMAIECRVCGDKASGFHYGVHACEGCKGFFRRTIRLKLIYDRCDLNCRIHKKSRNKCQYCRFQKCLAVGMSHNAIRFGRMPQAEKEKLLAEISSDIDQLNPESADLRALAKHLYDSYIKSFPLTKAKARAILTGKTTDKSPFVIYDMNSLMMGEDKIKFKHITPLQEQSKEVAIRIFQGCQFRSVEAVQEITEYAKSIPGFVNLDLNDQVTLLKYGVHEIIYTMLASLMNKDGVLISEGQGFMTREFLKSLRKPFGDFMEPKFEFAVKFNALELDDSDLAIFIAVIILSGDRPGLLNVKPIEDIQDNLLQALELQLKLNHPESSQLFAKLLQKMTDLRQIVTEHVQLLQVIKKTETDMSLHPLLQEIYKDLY

The target of assay [17] is human RAR-related Orphan Receptor beta (RORb), RORB (gene 6096) (UniProt Q92753). Kind of assay: ATG_RORb_TRANS: Attagene TRANS-FACTORIAL HepG2 Assay for human RAR-related Orphan Receptor beta (RORb) (AID 2283010; active means hit-call score of the fitted dose curve at least 0.9, where 1 is the maximum). The gist of the method: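 Transfect HepG2 with multiple GAL4-UAS reporter transcription units; dose chemicals for 24 h; isolate RNA, reverse-transcribe and PCR-amplify reporter sequences; label, digest and resolve fragments by capillary electrophoresis; fit increases relative to DMSO.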
human RAR-related Orphan Receptor beta (RORb), RORB (gene 6096), sequence (Q92753 whole entry, looked up, the tested form may be a part): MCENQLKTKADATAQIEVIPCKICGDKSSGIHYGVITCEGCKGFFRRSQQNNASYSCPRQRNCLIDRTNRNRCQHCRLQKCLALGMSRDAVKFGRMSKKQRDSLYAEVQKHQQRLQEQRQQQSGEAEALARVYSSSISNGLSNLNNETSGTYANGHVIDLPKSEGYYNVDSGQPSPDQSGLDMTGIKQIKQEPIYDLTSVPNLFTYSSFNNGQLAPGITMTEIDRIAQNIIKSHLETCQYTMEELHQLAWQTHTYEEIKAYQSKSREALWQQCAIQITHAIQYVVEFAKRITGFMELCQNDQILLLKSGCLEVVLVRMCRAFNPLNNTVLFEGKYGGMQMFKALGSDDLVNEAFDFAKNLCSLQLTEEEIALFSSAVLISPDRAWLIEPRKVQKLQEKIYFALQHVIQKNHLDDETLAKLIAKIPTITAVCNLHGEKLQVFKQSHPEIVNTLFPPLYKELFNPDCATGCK

In assay [18] the target is human RAR-related Orphan Receptor gamma (RORg), RORC (gene 6097) (UniProt P51449). The assay can be described thus: ATG_RORg_TRANS: Attagene TRANS-FACTORIAL HepG2 Assay for human RAR-related Orphan Receptor gamma (RORg) (AID 2283011; active means hit-call score of the fitted dose curve at least 0.9, where 1 is the maximum). The method in brief:
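Chimeric RORg-Gal4 transactivation in transfected HepG2; 24 h exposure; RT-PCR/capillary electrophoresis readout of reporter mRNA, DMSO baseline.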

Results filed as inconclusive are left out. The source made the active and inactive calls. How the source made its calls, unless noted: active means hit-call score of the fitted dose curve at least 0.9, where 1 is the maximum; inactive means score below 0.9.

human Retinoic Acid Receptor gamma (RARg), RARG (gene 5916), sequence (P13631 whole entry, looked up, the tested form may be a part): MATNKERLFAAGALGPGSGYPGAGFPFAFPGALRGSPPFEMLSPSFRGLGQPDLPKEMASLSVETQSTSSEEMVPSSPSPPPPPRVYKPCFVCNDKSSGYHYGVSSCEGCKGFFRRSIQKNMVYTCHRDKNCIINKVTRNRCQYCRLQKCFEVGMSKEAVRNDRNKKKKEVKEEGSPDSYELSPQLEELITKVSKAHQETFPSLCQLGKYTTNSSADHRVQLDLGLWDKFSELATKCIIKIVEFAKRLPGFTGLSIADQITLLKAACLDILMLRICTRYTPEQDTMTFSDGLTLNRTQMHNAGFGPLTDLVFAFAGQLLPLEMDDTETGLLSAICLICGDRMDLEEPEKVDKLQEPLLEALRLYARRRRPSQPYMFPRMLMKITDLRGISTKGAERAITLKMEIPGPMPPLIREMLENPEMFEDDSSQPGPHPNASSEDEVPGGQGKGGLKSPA
human Peroxisome Proliferator-activated Receptor delta (PPARd), PPARD (gene 5467), sequence (Q03181 whole entry, looked up, the tested form may be a part): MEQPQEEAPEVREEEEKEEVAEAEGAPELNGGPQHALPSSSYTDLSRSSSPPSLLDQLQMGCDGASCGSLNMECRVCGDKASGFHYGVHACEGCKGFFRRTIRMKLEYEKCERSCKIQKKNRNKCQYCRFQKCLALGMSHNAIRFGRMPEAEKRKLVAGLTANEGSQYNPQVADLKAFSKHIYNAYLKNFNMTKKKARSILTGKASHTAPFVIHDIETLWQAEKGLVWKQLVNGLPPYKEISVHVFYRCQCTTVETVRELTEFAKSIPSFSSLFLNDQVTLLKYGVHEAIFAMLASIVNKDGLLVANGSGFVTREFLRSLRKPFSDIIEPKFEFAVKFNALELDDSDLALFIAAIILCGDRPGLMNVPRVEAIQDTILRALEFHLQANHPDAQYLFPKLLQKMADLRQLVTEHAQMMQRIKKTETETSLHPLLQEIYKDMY
human RAR-related Orphan Receptor gamma (RORg), RORC (gene 6097), sequence (P51449 whole entry, looked up, the tested form may be a part): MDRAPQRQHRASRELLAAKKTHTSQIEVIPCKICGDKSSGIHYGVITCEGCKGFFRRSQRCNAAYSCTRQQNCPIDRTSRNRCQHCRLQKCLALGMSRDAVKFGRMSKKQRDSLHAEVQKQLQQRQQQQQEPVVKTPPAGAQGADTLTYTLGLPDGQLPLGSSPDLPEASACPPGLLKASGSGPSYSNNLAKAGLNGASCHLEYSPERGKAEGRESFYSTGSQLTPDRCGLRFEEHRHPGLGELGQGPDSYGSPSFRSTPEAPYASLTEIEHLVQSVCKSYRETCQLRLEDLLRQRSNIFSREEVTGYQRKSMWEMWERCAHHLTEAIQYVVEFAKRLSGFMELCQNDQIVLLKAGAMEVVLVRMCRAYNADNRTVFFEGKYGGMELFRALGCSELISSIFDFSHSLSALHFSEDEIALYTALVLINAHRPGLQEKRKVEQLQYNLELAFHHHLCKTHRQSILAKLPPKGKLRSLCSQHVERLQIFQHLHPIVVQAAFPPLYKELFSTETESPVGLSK
Retinoic acid receptor alpha (Homo sapiens), sequence (P10276 whole entry, looked up, the tested form may be a part): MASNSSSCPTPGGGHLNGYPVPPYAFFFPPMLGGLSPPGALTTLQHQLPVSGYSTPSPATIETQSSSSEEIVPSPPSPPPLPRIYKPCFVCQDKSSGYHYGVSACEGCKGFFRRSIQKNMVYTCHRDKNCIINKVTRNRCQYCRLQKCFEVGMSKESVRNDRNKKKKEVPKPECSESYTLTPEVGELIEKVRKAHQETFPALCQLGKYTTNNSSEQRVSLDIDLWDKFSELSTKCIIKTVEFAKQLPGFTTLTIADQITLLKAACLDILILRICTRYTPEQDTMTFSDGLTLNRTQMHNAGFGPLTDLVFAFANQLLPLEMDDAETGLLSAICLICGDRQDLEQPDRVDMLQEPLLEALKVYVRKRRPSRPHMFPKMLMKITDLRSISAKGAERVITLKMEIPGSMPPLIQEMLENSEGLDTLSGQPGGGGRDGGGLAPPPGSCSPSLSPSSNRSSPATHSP
Nuclear receptor subfamily 1 group I member 2 (Homo sapiens), sequence (O75469 whole entry, looked up, the tested form may be a part): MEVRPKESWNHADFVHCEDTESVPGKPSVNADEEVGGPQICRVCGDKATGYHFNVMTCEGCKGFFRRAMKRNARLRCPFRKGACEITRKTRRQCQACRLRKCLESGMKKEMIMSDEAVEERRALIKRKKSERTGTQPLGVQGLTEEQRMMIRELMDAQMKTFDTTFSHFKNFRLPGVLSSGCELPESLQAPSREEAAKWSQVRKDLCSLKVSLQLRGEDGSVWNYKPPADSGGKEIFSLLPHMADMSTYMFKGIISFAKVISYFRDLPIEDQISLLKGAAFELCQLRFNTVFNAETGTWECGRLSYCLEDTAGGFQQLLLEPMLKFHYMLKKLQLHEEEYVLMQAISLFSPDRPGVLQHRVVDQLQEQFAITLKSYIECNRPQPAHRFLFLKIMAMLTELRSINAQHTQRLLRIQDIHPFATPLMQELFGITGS

Take `CCCCCCCCO`: the outcome in assay [1], in assay [2], in assay [3], in assay [4], in assay [5] and in [6] was inactive. Moreover, the result in [7], in [8], in assay [9], in assay [10] and in [11] was inactive.

On to `Oc1ccc2c(c1)-c1ccccc1C2`, for which the AC50 was 63.1 µM (active) in assay [1]; 2.77 µM (active) in assay [2]; 32.6 µM (active) in assay [3]; 0.791 µM (active) in assay [5]; 14.4 µM (active) in assay [6]; 23.3 µM (active) in [7]. Further, the AC50 in assay [9] is 15.4 µM (active). For the same compound, the call in [4], in [12], in [13], in assay [10] and in assay [11] was inactive.

In the case of `CC(=O)OC[C@H]1O[C@@](COC(C)=O)(O[C@H]2O[C@H](COC(C)=O)[C@@H](OC(C)=O)[C@H](OC(C)=O)[C@H]2OC(C)=O)[C@@H](OC(C)=O)[C@@H]1OC(C)=O`, the compound was called inactive in assay [1], in assay [2], in assay [3], in [4], in assay [5] and in assay [6]. In addition, the result in [12], in [7], in assay [14], in assay [9] and in [10] was inactive.

In the case of `CCOC(=O)c1ccc(C2CCC(NC[C@H](O)COc3ccc(O)c(NS(C)(=O)=O)c3)CC2)cc1` (stereo partly drawn), the AC50 in [1] is 53.8 µM (active); in [3], 49.2 µM (active); in assay [4] it was 50 µM (active); in assay [6] it was 31.2 µM (active); in assay [12], 30.5 µM (active); in [8] it was 52.3 µM (active). Moreover, the AC50 in assay [9] is 28.1 µM (active); in assay [10], 33 µM (active). Further, the compound was called inactive in assay [2], in [5], in assay [7], in assay [14], in assay [15] and in [11].

On to `CC(C)CCCCCCOC(=O)c1ccc(C(=O)OCCCCCCC(C)C)c(C(=O)OCCCCCCC(C)C)c1`, for which the compound was called inactive in assay [1], in [2], in assay [3], in assay [4], in assay [5] and in [6]. Moreover, the result in [7], in assay [14], in assay [8], in assay [15], in [9] and in assay [16] was inactive. The compound was called inactive in assay [17].

`CCCCC(CC)COC(=O)c1ccc(C(=O)OCC(CC)CCCC)cc1` (stereo not drawn): the compound was called inactive in assay [1], in assay [2], in [3], in [4], in assay [5] and in [6]. The outcome in assay [14], in assay [15], in [9], in assay [11], in [17] and in assay [18] was inactive.

For the compound `CCCC(=O)OCC`, the result in assay [1], in assay [2], in [3], in [4], in [5] and in assay [6] was inactive. The result in assay [12], in assay [7] and in assay [9] was inactive.

Take `CC(C)=CCC/C(C)=C/CO`: the compound was classed as inactive in assay [1], in [2], in assay [3], in [4], in assay [5] and in assay [6]. Further, the outcome in assay [14], in assay [8], in assay [9], in assay [10], in assay [17] and in assay [18] was inactive.

For `CCCCC(CC)COC(=O)CCCCCCCCC(=O)OCC(CC)CCCC` (stereo not drawn), the call in assay [1], in assay [2], in assay [3], in [4], in assay [5] and in assay [6] was inactive. Also, the result in assay [12], in assay [13], in assay [9], in [16], in [10] and in [17] was inactive. In [18], the call was inactive.

As to `Cc1ccc(C)c(O)c1`, the call in [1], in assay [2], in assay [3], in assay [4], in assay [5] and in assay [6] was inactive. For the same compound, the outcome in [7], in assay [13], in [14], in [8], in assay [15] and in [9] was inactive. In addition, the result in [16], in [10], in assay [11] and in assay [17] was inactive.

By AC50 is commonly meant the midpoint of the concentration-response curve, whichever way the signal moves.
